Test results published in PubChem BioAssay AID371 (SRMLSC, 2006).
Hit rate of the full screen: of about 3,300 compounds, about 280 (8.5%) were called active.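 Rule for the calls: active = mean growth inhibition over the two runs of 50% or more; inactive = mean growth inhibition under 50%.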 The sample as a whole holds a higher share of actives than the screen did.

Test: A549 NSCLC cell proliferation inhibitors – ATP luminescence, human non-small cell lung line, primary screen (AID 371);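 note: compound exposure lasted 72 h before the ATP read; 0% = untreated cell signal and 100% = no luminescence left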
Details: at 10 µM, hits give high values

SMILES | growth inhibition
COc1ccc(C(=O)Cn2c(N3CCCCC3)nc3c2c(=O)n(C)c(=O)n3C)cc1OC | 8.72% (inactive)
Cc1ccc2nc(C(F)(F)F)c(C#N)c(N)c2c1 | 63.8% (active)
CCOC(=O)c1c(CN2CCN(CCO)CC2)n(C)c2cc(Br)c(OC)cc12 | 84.4% (active)
CSc1nc(N)nc(SCC(=O)C23CC4CC(CC(C4)C2)C3)c1C#N | 74.9% (active)
CC(C)(C)n1cnc2cc(NS(=O)(=O)c3ccc(Br)cc3)ccc21 | 61.4% (active)
COc1ccc(/C(O)=C2\C(=O)C(=O)N(c3cc(C)on3)C2c2ccccc2OC)cc1 (configuration not stated) | -10.7% (inactive)
CCC(C)n1ncn(-c2ccc(N3CCN(c4ccc(OCC5COC(Cn6cncn6)(c6ccc(Cl)cc6Cl)O5)cc4)CC3)cc2)c1=O (configuration not stated) | 50.3% (active)
CSc1nc(Oc2ccc(=O)[nH]n2)nc(N(C)C)n1 | 2.49% (inactive)
c1ccc2c(NCC3CCCO3)nc(-c3ccncc3)nc2c1 (configuration not stated) | 13.1% (inactive)
N#CCc1nc2c3c4c(sc3ncn2n1)CCCC4 | 9.82% (inactive)
CCCCCCn1c(C(C)O)nc2ccccc21 (configuration not stated) | 15.7% (inactive)
CCOC(=O)c1cc2cc(OC)ccc2[nH]1 | 15.9% (inactive)
CCCc1nc(N2CCCC2)c(C#N)c2c1CCCC2 | 20.2% (inactive)
CC1(C)Cc2c(C#N)c(NCCc3ccccc3)nc(-c3ccco3)c2CO1 | 1.2% (inactive)
c1cncc(Oc2cccc(Oc3cccnc3)c2)c1 | 20.7% (inactive)
O=C(O)c1cnn2c(C(F)(F)F)cc(-c3ccco3)nc12 | -1.5% (inactive)
CCC(C(=O)Nc1nccs1)(C(F)(F)F)C(F)(F)F | 12.8% (inactive)
O=C1C(=O)N(CCN2CCOCC2)C(c2ccccn2)/C1=C(/O)c1ccccc1 (configuration not stated) | 4.51% (inactive)
Cc1ccc(N(CC(=O)O)C2SC(=O)NC2=O)cc1 (configuration not stated) | -7.76% (inactive)
CC(C)(C)c1nnc2sc(SCC(=O)c3ccccc3)nn2c1=O | -7.24% (inactive)
CCOC(=O)c1[nH]c2cc3c(cc2c1NC(=O)CN1CC(C)CC(C)C1)OCO3 (configuration not stated) | 6.05% (inactive)

SMILES | growth inhibition
CCOC(=O)C(C(=O)OCC)N(C#N)c1nc(SC)nc(N(C)C)n1 | -4.38% (inactive)
Cc1cc(C)n(CC2CC(=O)N(c3ccc(C)c(Cl)c3)C2=O)n1 (configuration not stated) | 0.93% (inactive)
CCSc1nnc(NC(=O)C(C)(C(F)(F)F)C(F)(F)F)s1 | 61.8% (active)
COc1ccc(CC(=O)OCN2C(=O)c3ccccc3C2=O)cc1 | 2.96% (inactive)
CCCCc1nc(NCC2CCCO2)c(C#N)c2c1COC(C)(C)C2 (configuration not stated) | 13.2% (inactive)
Cc1ccccc1NC(=O)NCCc1nc2ccccc2[nH]1 | -5.83% (inactive)
COc1ccc(/C(O)=C2/C(=O)C(=O)N(CCCN(C)C)C2c2ccc(C)o2)cc1Cl (configuration not stated) | 1.2% (inactive)
Cc1cc(C)n(S(=O)(=O)/C=C/c2ccccc2)n1 | 68.5% (active)
CN1CCN(CCCN2c3ccccc3Sc3ccc(Cl)cc32)CC1 | 0.16% (inactive)
CCCCN(CCCC)C(=O)CSc1nnc2n(C)c(=O)c3c4c(sc3n12)CCCC4 | 70% (active)
CCC(=O)N(Cc1cccs1)C1CCOC(C)(C)C1 (configuration not stated) | 3.04% (inactive)
CCOc1cccc(-c2nnc3sc(-c4cc(OC)c(OC)c(OC)c4)nn23)c1 | 53.3% (active)
COc1cc(/C=C/C(=O)CC(=O)/C=C/c2ccc(O)c(OC)c2)ccc1O | 75.3% (active)
CC(NC(=O)Nc1ncccn1)(C(F)(F)F)C(F)(F)F | 0.51% (inactive)
CCNc1nc(NC(C)C)nc(N(C#N)C(C)C(=O)N(C)C)n1 (configuration not stated) | 2.18% (inactive)
CCOC(=O)c1cnc(SC2CC(=O)N(c3cccc(OC)c3)C2=O)nc1N (configuration not stated) | -4.72% (inactive)
CN(CCCCCNC(=O)/C=N/O)Cc1ccccc1 | -0.65% (inactive)
CC(C)CC(=O)Nc1ccccc1N1CCCC1 | 3.4% (inactive)
COc1ccc(-c2coc3cc(O)cc(O)c3c2=O)cc1 | 21.9% (inactive)
Cc1nc2sccn2c(=O)c1CCN1CCC(=C(c2ccc(F)cc2)c2ccc(F)cc2)CC1 | 92.5% (active)
Cn1c(=O)[nH]c(=O)c2c1nc(Br)n2CCSc1ncccn1 | 4.37% (inactive)

SMILES | growth inhibition
O=C(O)c1cc2n(n1)C(C(F)(F)F)CC(c1ccccc1)N2 (configuration not stated) | -0.01% (inactive)
O=C(O)/C=C/c1ccc(O)c(O)c1 | -1.3% (inactive)
CCCc1cc(NCCN2CCOCC2)n2c(nc3ccccc32)c1C#N | 6.32% (inactive)
Cn1c(=O)c2c3c(sc2n2c(SCc4ccccc4)nnc12)CCCC3 | 8.25% (inactive)
CC(CN1c2ccccc2Sc2ccccc21)N(C)C (configuration not stated) | 25.9% (inactive)
COc1cccc2c(=O)c(SC(F)(F)C(F)C(F)(F)F)c(C)[nH]c12 (configuration not stated) | 46.7% (inactive)
Cc1ccc(-n2c(SCC(=O)NCc3ccco3)nc3nc4c(cc3c2=O)COC(C)(C)C4)cc1 | 7.55% (inactive)
C=CCNc1nc(-c2cccc(OC)c2O)nc2ccccc12 | 24.3% (inactive)
COc1ccccc1-c1nnc2sc(C3CCCCC3)nn12 | 24.4% (inactive)
O=C(O)C(O)c1ccco1 (configuration not stated) | 3.07% (inactive)
COc1cccc(-c2nc(NCC3CCCO3)c3ccccc3n2)c1O (configuration not stated) | 83.8% (active)
CC1(C(=O)CSc2nc3ccccc3s2)CCC(=O)O1 (configuration not stated) | 3.38% (inactive)
CCCSc1nnc2n(-c3ccccc3OC)c(=O)c3c4c(sc3n12)CCC4 | 15.6% (inactive)
O=C(O)c1cc(O)c2c(c1)C(=O)c1cccc(O)c1C2=O | 59.2% (active)
COC(=O)CSc1nc(-c2cccs2)ccc1C#N | 14.7% (inactive)
COc1ccc2[nH]c(C)c(C(=O)CN3CCOCC3)c2c1 | -6.74% (inactive)
c1cc(-c2nnc3sc(C4CCCCC4)nn23)ccn1 | -0.46% (inactive)
CSc1nc(N)nc(SCC(=O)CC(=O)OC(C)C)c1C#N | 7.59% (inactive)
CN1CCc2c(C#N)c(N3CCCCC3)nc(N3CCOCC3)c2C1 | 3.07% (inactive)
CC1(C)Cc2c(C#N)c(N3CCN(C(=O)c4ccccc4)CC3)nc(-c3ccco3)c2CS1 | 12.2% (inactive)
